Laboratory results: PMC5540273 (PLoS ONE, 2017)

Test system: NLK
Conditions: concentration: 1 μM,replicates: in singlicate; n = 1
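Note: KINOMEscan kinase panel screen.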

With `CC(C)c1nc(-c2cccc(NS(=O)(=O)c3ccccc3)c2)c(-c2ccnc(Nc3ccc4c(c3)CN(C)CC4)n2)s1` [GSK1649598] as the compound, how does the “%Inh” value read?
The value was 98.1%.

`OCCn1cc(-c2cnc3nnn(Cc4ccc5ncccc5c4)c3n2)cn1` was tested. Which “%Inh” value did it give?
The value was 0%.

How did the “%Inh” value turn out when `O=C(Nc1n[nH]c2cc(-c3ccco3)ccc12)C1CC1` [SB-737447] was run?
Its value is 4%.

Test system: T1, OSR1
T1 construct: gene OXSR1
Conditions: concentration: 1 μM,replicates: in singlicate; n = 1

How did the “%Inh” value turn out when `COC(=O)Nc1nc2cc(Oc3ccc(NC(=O)Nc4cc(C(F)(F)F)ccc4Cl)cc3)ccc2[nH]1.Cl` [GW697465] was run?
The value was 10%.

`CS(=O)(=O)c1cccc(CNc2nc(Nc3ccc4c(c3)[C@@H]3C[C@@H]4CNC3=O)ncc2C(F)(F)F)c1` was tested. Which “%Inh” value did it give?
Its value is 48%.

Which “%Inh” value does the source give for `COc1cccc(C2=C(Nc3cccc(Cl)c3)C(=O)NC2=O)c1` [SB-341556] here?
Its value is 27%.

How did the “%Inh” value turn out when `Cc1ccc2c(-c3ccnc(Nc4ccc(C(F)(F)F)cc4)n3)cnn2n1` [GW819776] was run?
Its value is 0%.

How did the “%Inh” value turn out when `CN1CCN(CCNc2nc3cc(Oc4ccc(NC(=O)Nc5cc(C(F)(F)F)ccc5F)cc4)ccc3[nH]2)CC1.Cl.Cl` [GW768504] was run?
Its value is 0%.

Which “%Inh” value does the source give for `COc1cc2c(Nc3ccc(NC(=O)c4ccccc4)cc3)ncnc2cc1OCCCN1CCOCC1` [GSK301329] here?
Its value is 20%.

With `COc1cccc(OC)c1C(=O)Nc1cccc(-c2nn3ccccc3c2-c2ccnc(Nc3cccc(F)c3)n2)c1` [GSK361065] as the compound, how does the “%Inh” value read?
The value was 0%.

For `Cc1cccc(-c2nc(Nc3ccncc3)c3sccc3n2)n1` [GW869641], which “%Inh” value is on record?
Its value is 24%.

For `C[C@@H](Oc1cc(-n2cnc3cc(-c4cnn(C)c4)ccc32)sc1C(N)=O)c1ccccc1Cl` [GSK580432], which “%Inh” value is on record?
The value was 12%.

Which “%Inh” value does the source give for `Cn1ccc2ncnc(Oc3ccc(NC(=O)Nc4cnn(C(C)(C)C)c4)c(Cl)c3)c21` here?
Its value is 6%.

Which “%Inh” value does the source give for `Cn1ccc2ncnc(Oc3ccc(NC(=O)Nc4ccnc(C(F)(F)F)c4)c(Cl)c3)c21` here?
Its value is 0%.

For `C[C@@H](Oc1cc(-n2cnc3cc(-c4ccncc4)ccc32)sc1C(N)=O)c1ccccc1Cl` [GSK479719], which “%Inh” value is on record?
Its value is 18%.

How did the “%Inh” value turn out when `c1ccc(Oc2ccc(Nc3ccnc4ccc(-c5ccccn5)cc34)cc2)cc1` [GW407034] was run?
The value was 57%.

`COC(=O)c1cccc(NC(=O)NC2CCN(c3ccnc(NCc4ccc(F)cc4)n3)CC2)c1` [GSK1379860] was tested. Which “%Inh” value did it give?
The value was 19%.

How did the “%Inh” value turn out when `COc1cccc(CNC(=O)NC2CCN(c3ccnc(Nc4cc(OC)c(OC)c(OC)c4)n3)C2)c1` (stereo not shown) [GSK1379765] was run?
The value was 3%.

With `Cn1ccc2ncnc(Oc3ccc(NC(=O)Nc4cccc(C(F)(F)F)c4)c(Cl)c3)c21` as the compound, how does the “%Inh” value read?
Its value is 0%.

Which “%Inh” value does the source give for `O=C(NCC1CC1)c1ccc(-c2cc(C(=O)NC3CC3)ccc2F)cc1` [GW810445] here?
The value was 0%.

For `O=c1[nH]cc(-c2ccc(O)cc2)c2sc(-c3ccncc3)cc12` [GSK1033723], which “%Inh” value is on record?
The value was 3%.

`Cn1ccc2ncnc(Oc3ccc(NC(=O)Nc4cncc(C(F)(F)F)c4)c(Cl)c3)c21` was tested. Which “%Inh” value did it give?
Its value is 0%.

`Cc1ccc(Nc2ccnc(Nc3ccc4c(c3)CS(=O)(=O)C4)n2)cc1O.Cl` [GW579362] was tested. Which “%Inh” value did it give?
The value was 46%.

Which “%Inh” value does the source give for `N#Cc1cccc(C(=O)NC2CCN(c3ccnc(Nc4ccc(F)cc4)n3)C2)c1` (stereo not shown) [GSK1379708] here?
Its value is 6%.

For `C[C@@H]1CNc2c(sc3ccc4nc(-c5ccc(O)cc5)ccc4c23)C(=O)N1`, which “%Inh” value is on record?
The value was 0%.

How did the “%Inh” value turn out when `C[C@@H]1CNc2c(sc3ccc4nc(-c5ccncc5)ccc4c23)C(=O)N1` was run?
The value was 9%.

`Cl.Nc1n[nH]c2cc(-c3ccccn3)ccc12` [GSK2189892] was tested. Which “%Inh” value did it give?
Its value is 11%.

With `CCNCC(Cc1ccccc1)NC(=O)c1cc(Br)c(-c2ccnc3[nH]ccc23)s1.Cl.Cl` (stereo not shown) [GSK1383280] as the compound, how does the “%Inh” value read?
The value was 8%.

`CN(c1ccc2c(c1)nc(NCc1ccc(F)cc1)n2C)c1ccnc(Nc2ccc(CS(C)(=O)=O)cc2)n1.Cl` [GW813244] was tested. Which “%Inh” value did it give?
Its value is 0%.

How did the “%Inh” value turn out when `COc1cc2ncn(-c3cc(OCC4CCCCC4)c(C(N)=O)s3)c2cc1OC` [GSK204559] was run?
Its value is 15%.

How did the “%Inh” value turn out when `O=C(Nc1ccc(Oc2ccc3nc(NC(=O)C4CC4)cn3n2)c(F)c1)c1cccn(-c2ccccc2)c1=O` was run?
Its value is 0%.

Which “%Inh” value does the source give for `Cl.Cl.NC[C@H](CC1CCCCC1)NC(=O)c1ccc(-c2ccnc3[nH]ccc23)s1` [GSK1581428] here?
The value was 19%.

For `CSc1nccc(-c2c(-c3ccc(F)cc3)ncn2CCCN2CCOCC2)n1.Cl` [SB-217146], which “%Inh” value is on record?
Its value is 0%.

Which “%Inh” value does the source give for `CCOC(=O)N1CCC(n2cnc(-c3ccc(F)cc3)c2-c2ccnc(N)n2)CC1` [SB-219952] here?
The value was 1%.

For `CS(=O)(=O)Nc1ccc(-c2ccnc3[nH]ccc23)cc1` [GSK993273], which “%Inh” value is on record?
The value was 41%.

For `O=C(Nc1cccc(C(F)(F)F)c1)c1cccc(Oc2ccc3nccn3n2)c1`, which “%Inh” value is on record?
Its value is 0%.

With `O=C(NOCC1CC1)c1cc(Br)c(F)c(F)c1Nc1ccc(I)cc1Cl` as the compound, how does the “%Inh” value read?
Its value is 0%.

For `CC(C)c1nc(-c2cccc(NS(=O)(=O)c3ccccc3)c2)c(-c2ccnc(Nc3ccc4c(c3)CN(C)CC4)n2)s1` [GSK1649598], which “%Inh” value is on record?
Its value is 14%.

`OCCn1cc(-c2cnc3nnn(Cc4ccc5ncccc5c4)c3n2)cn1` was tested. Which “%Inh” value did it give?
The value was 0%.

`O=C(Nc1n[nH]c2cc(-c3ccco3)ccc12)C1CC1` [SB-737447] was tested. Which “%Inh” value did it give?
Its value is 12%.
